# The panel holds about 83,000 compounds, 20% with a hit somewhere; the sample as a whole holds those more often.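 Cells were grown in 96-well plates and exposed to the test compound at a single concentration for 48 hours; results are reported as percent growth, with values below 10 considered active.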 A number with no mark means an inactive call. The source made the active and inactive calls.
# Tested on: MDA-MB-435 melanoma
# Assay: NCI-60 one-dose screen, 48 h (100 = growth as untreated, 0 = no growth, -100 = all killed)
# Settings: 10 µM
row,Structure (SMILES),growth
1,CC(=O)/C(=C\c1ccc(Cl)cc1)c1ccccc1,-35.2% (active)
2,COc1ccc2nc(NC(=O)Nc3c(F)cccc3F)sc2c1,99%
3,COc1cc(Cn2c(-c3ccccc3)cc3c2-c2oncc2CC3)cc(OC)c1,-39.5% (active)
4,CCC(CCNc1cc(OC)cc2cccnc12)CN1C(=O)c2ccccc2C1=O (stereo not given),107%
5,CCOC(=O)c1sc(NC(=O)c2cc(OC)c(OC)c(OC)c2)nc1C,102%
6,C#CCNCCN1C(=O)c2ccc3c4c(ccc(c24)C1=O)C(=O)N(CCNCC#C)C3=O,-35.8% (active)
7,CC(=O)Nc1nc(C)c(C(=O)NNC=O)s1,107%
8,CCN(CCCNC(=O)Cc1cc(=O)oc2cc(N(C)C)ccc12)CCNc1ccnc2cc(Cl)ccc12,46.7%
9,Cc1nc(N)sc1Sc1nc2ccc(Cl)cc2c(=O)n1-c1ccc(Oc2ccccc2)cc1,88.1%
10,COc1ccc(-c2nnc(COc3ccc(NC(=O)Nc4cccc(C(F)(F)F)c4)cc3F)o2)cc1,61.6%
11,Cc1ccc(/C(CS(=O)(=O)c2ccc(C)cc2)=N\O)cc1,89%
12,O=[N+]([O-])c1ccc(-c2nc(-c3ccccc3)c(-c3ccccc3)n2-c2ccccc2)cc1,36.5%
13,COc1ccc(NC(=O)CCn2cnc3c(cc(-c4ccccc4)n3-c3ccccc3)c2=O)cc1,96%
14,CCCCCCCCCCCC(=O)NCCCN(C)C,94.5%
15,COc1ccc(S(=O)(=O)Nc2ccc(OCc3nnc(-c4ccc(Cl)cc4)o3)c(F)c2)cc1,64%
16,Fc1ccc(-c2cc(C(Cl)Cl)no2)cc1,97.3%
17,CCCc1c(C)nc2scc(-c3ccc(Cl)cc3)n2c1=O,108%
18,O=C(O)c1cc(C(F)(F)F)cc(C(F)(F)F)c1,104%
19,CC(=O)Nc1nc(C)c(C(=O)N/N=C/c2cccn2C)s1,104%

row,Structure (SMILES),growth
1,CCOc1cc(Br)c(C(C)NC(=O)c2cccc(OC)c2)cc1OCC (stereo not given),6.36% (active)
2,CCN1CCN(c2ccc(Nc3ncnc4c3nnn4CCc3cc(OC)cc(OC)c3)cc2)CC1,95.4%
3,CC(=O)OC1Oc2ccccc2-c2oc(=O)c(-c3cc(=O)oc4cc(O)ccc34)cc21 (stereo not given),86.8%
4,Cc1ccc(-c2cc(C(=O)Nc3ccc(S(=O)(=O)N4CCCCC4)cc3)[nH]n2)c(O)c1,61.3%
5,COc1ccc(-c2csc(NC(=O)CO[N+](=O)[O-])n2)cc1,106%
6,CCN(CC)CCn1c(=N)n(CC(O)c2ccc(Cl)c(Cl)c2)c2ccccc21 (stereo not given),1.39% (active)
7,Cc1cc(Nc2cccc(F)c2)nc(NCc2ccccc2)n1,23.2%
8,CCOC(=O)[C@@H]1[C@H](c2ccccc2)[C@H]([N+](=O)[O-])[C@H](c2cn(-c3ccccc3)nc2C)N1Cc1ccccc1,92.3%
9,COc1ccc(C2C=C(c3ccc(Cl)cc3)N=C3SC=CN32)c(Br)c1 (stereo not given),69.2%
10,CCCc1ccnc(NS(=O)(=O)c2ccc(N)cc2)n1,77.9%
11,O=C1/C(=C/c2cccs2)CCC/C1=C\c1cccs1,81.3%
12,COc1cc(Nc2ccnc(N3CCN(c4ccnc5cc(Cl)ccc45)CC3)n2)cc(OC)c1,1.35% (active)
13,Clc1ccc(-c2nc(-c3cccs3)cn3ccnc23)cc1,23.2%
14,CCN1CCOC1C(C)C (stereo not given),105%
15,Cn1cnc([N+](=O)[O-])c1Sc1nnc(-c2ccccc2)c(-c2ccccc2)n1,42.1%
16,C=CCOc1ccc2c(c1)CC=C1[C@@H]2CC[C@]2(C)C(=O)/C(=N/O)C[C@@H]12,72.6%
17,O=C(N/N=C\c1cc(Cl)ccc1O)c1ccncc1,89.4%
18,Cc1nc2cc(-n3c(-c4ccc(F)cc4)nc4ccccc4c3=O)ccc2n1Cc1ccccc1,-32.6% (active)
19,O=[N+]([O-])c1ccc2c(c1)Cc1cc(I)ccc1-2,98.1%

# Tested on: SW-620 colon
# Assay: as above
# Settings: 10 µM
row,Structure (SMILES),growth [%]
1,CC(=O)/C(=C\c1ccc(Cl)cc1)c1ccccc1,25.6
2,COc1ccc2nc(NC(=O)Nc3c(F)cccc3F)sc2c1,105
3,COc1cc(Cn2c(-c3ccccc3)cc3c2-c2oncc2CC3)cc(OC)c1,23.8
4,CCC(CCNc1cc(OC)cc2cccnc12)CN1C(=O)c2ccccc2C1=O (stereo not given),135
5,CCOC(=O)c1sc(NC(=O)c2cc(OC)c(OC)c(OC)c2)nc1C,98.1
6,C#CCNCCN1C(=O)c2ccc3c4c(ccc(c24)C1=O)C(=O)N(CCNCC#C)C3=O,26.9
7,CC(=O)Nc1nc(C)c(C(=O)NNC=O)s1,101
8,CCN(CCCNC(=O)Cc1cc(=O)oc2cc(N(C)C)ccc12)CCNc1ccnc2cc(Cl)ccc12,74.9
9,Cc1nc(N)sc1Sc1nc2ccc(Cl)cc2c(=O)n1-c1ccc(Oc2ccccc2)cc1,66.1
10,COc1ccc(-c2nnc(COc3ccc(NC(=O)Nc4cccc(C(F)(F)F)c4)cc3F)o2)cc1,54.3
11,Cc1ccc(/C(CS(=O)(=O)c2ccc(C)cc2)=N\O)cc1,106
12,O=[N+]([O-])c1ccc(-c2nc(-c3ccccc3)c(-c3ccccc3)n2-c2ccccc2)cc1,48.8
13,CCCCCCCCCCCC(=O)NCCCN(C)C,102
14,COc1ccc(S(=O)(=O)Nc2ccc(OCc3nnc(-c4ccc(Cl)cc4)o3)c(F)c2)cc1,84.5
15,Fc1ccc(-c2cc(C(Cl)Cl)no2)cc1,92.1
16,CCCc1c(C)nc2scc(-c3ccc(Cl)cc3)n2c1=O,109

row,Structure (SMILES),growth [%]
1,CC(=O)Nc1nc(C)c(C(=O)N/N=C/c2cccn2C)s1,102
2,CCOc1cc(Br)c(C(C)NC(=O)c2cccc(OC)c2)cc1OCC (stereo not given),85.7
3,CCN1CCN(c2ccc(Nc3ncnc4c3nnn4CCc3cc(OC)cc(OC)c3)cc2)CC1,102
4,CC(=O)OC1Oc2ccccc2-c2oc(=O)c(-c3cc(=O)oc4cc(O)ccc34)cc21 (stereo not given),92.2
5,COc1ccc(-c2csc(NC(=O)CO[N+](=O)[O-])n2)cc1,103
6,CCN(CC)CCn1c(=N)n(CC(O)c2ccc(Cl)c(Cl)c2)c2ccccc21 (stereo not given),93.5
7,Cc1cc(Nc2cccc(F)c2)nc(NCc2ccccc2)n1,22.7
8,CCOC(=O)[C@@H]1[C@H](c2ccccc2)[C@H]([N+](=O)[O-])[C@H](c2cn(-c3ccccc3)nc2C)N1Cc1ccccc1,73.1
9,COc1ccc(C2C=C(c3ccc(Cl)cc3)N=C3SC=CN32)c(Br)c1 (stereo not given),91.3
10,CCCc1ccnc(NS(=O)(=O)c2ccc(N)cc2)n1,99.5
11,COc1cc(Nc2ccnc(N3CCN(c4ccnc5cc(Cl)ccc45)CC3)n2)cc(OC)c1,11
12,Clc1ccc(-c2nc(-c3cccs3)cn3ccnc23)cc1,57.3
13,Cn1cnc([N+](=O)[O-])c1Sc1nnc(-c2ccccc2)c(-c2ccccc2)n1,48
14,C=CCOc1ccc2c(c1)CC=C1[C@@H]2CC[C@]2(C)C(=O)/C(=N/O)C[C@@H]12,79.6
15,O=C(N/N=C\c1cc(Cl)ccc1O)c1ccncc1,64.7
16,Cc1nc2cc(-n3c(-c4ccc(F)cc4)nc4ccccc4c3=O)ccc2n1Cc1ccccc1,11.6

# From PubChem BioAssay (NCI)
